Source: PubChem
Compounds with a hit are over-represented: about 7.3% of the library has one in this group of screens.
NPC1 prom act: NPC1 promoter activation | AID 485313 | Potency, µM (highest dose often 9.22 µM), for inactives: at the top dose activation, usual class: activators | hit rate 2.4% among 320,000 | Huh7 NPC1 promoter luciferase reporter, 24 h; further: % of control where 0% means no effect; nearly all actives have a fitted effect of over 60% in size
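Luminescence from an NPC1 promoter-driven luciferase reporter in stably transfected Huh7 cells was measured after 24 h compound treatment at 37 °C, followed by 10 min ambient incubation with luciferase detection reagent.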
Rab9 prom act: Rab9 promoter activation; AID 485297; Potency, µM (titrated, usually from 9.22 µM), inactives show at the highest dose activation, negative = inhibition, most hits filed as activators; Huh7 Rab9 promoter-luciferase reporter, luminescence, 24 h; hit rate 2.8% among 320,000; further: % of control where 0% means no effect; nearly all actives have a fitted effect of over 60% in size
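Cells were plated at 1500 per well in reduced-serum medium with 10% FBS and left 2 h. Compound in DMSO was then added for 24 h at 37 °C. Reporter signal was read by luminescence after 10 min with luciferase detection reagent.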
ELG1 genotoxic: inducers of genotoxicity in HEK293T ELG1-luciferase cells; HEK293T ELG1-luciferase reporter, luminescence, 16 h; Potency, µM (doses to about 46 µM), for inactives: at the top dose activity change, positive = activation, actives largely listed as activators; hit rate 1.3% among 330,000; AID 504466; further: % of control where 0% means no effect; nearly all actives have a fitted effect of over 60% in size
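Genotoxic stress is detected as increased luminescence from luciferase-tagged ELG1 in HEK293T cells, measured with ONE-Glo after a 16 hr treatment at 37 °C.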
Luc counter: blocks Kinase-Glo luciferase, a counter-screen artifact; Q27757; Kinase-Glo luciferase, ATP luminescence, 8 min; Potency, µM (highest dose often 38.3 µM), inactives show at the top dose activity change, negative = inhibition, actives largely listed as inhibitors; hit rate 0.28% among 200,000; AID 1379; further: on the % scale 0 is the no-effect control and ±100 the full control effect; nearly all actives have a fitted effect of over 60% in size
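Inhibition of Kinase-Glo luciferase light generation was assessed at 10 uM ATP in pH 7.2 imidazole buffer, with luminescence measured after eight minutes at ambient temperature.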
FLuc modulator: inhibits or activates purified firefly luciferase, miR-21 counter-screen | purified FLuc, Km substrates, luminescence inhibition | hit rate 6.9% among 360,000 | Potency, µM (series often up to 57.5 µM), for the others: at the top dose activity change, negative = inhibition, usual class: inhibitors;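 further: plate controls were vehicle for no effect and reference inhibitor for full effect; nearly all actives have a fitted effect of over 55% in size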
Target sequence (P08659 whole entry, looked up): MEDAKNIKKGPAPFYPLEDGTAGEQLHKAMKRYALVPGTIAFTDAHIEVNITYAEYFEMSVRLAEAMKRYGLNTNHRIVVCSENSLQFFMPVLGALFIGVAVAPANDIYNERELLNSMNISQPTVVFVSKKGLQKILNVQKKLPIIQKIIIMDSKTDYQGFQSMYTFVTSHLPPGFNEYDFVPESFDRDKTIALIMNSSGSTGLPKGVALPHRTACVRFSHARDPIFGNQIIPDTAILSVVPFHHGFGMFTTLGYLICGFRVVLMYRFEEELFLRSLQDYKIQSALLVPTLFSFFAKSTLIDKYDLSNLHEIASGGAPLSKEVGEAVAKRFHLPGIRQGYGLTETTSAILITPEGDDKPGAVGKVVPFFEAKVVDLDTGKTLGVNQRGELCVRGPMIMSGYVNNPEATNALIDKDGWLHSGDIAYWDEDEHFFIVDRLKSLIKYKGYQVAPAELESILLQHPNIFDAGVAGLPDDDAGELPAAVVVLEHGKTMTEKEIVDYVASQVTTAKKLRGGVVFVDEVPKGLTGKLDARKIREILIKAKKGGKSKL
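Purified P. pyralis luciferase (10nM final) with 10uM D-luciferin and 10uM ATP (Km levels) in 50mM Tris acetate pH 7.5, 10mM Mg acetate, 0.01% Tween-20, 0.05% BSA; qHTS 6-point titration, ~60 µM downward; luminescence read.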
SMN2 splice enh: enhancers of SMN2 splice variant expression | HEK293 SMN2-luciferase splicing reporter, luminescence, 30-36 h | Potency, µM (titrated, usually from 46.1 µM), for the others: top-dose activity change, positive = activation, most hits filed as activators | hit rate 2.8% among 210,000 | AID 1458; further: % of control where 0% means no effect; nearly all actives have a fitted effect of over 55% in size
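HEK293 cells carry an SMN2 […]–luciferase reporter in which exon 7 inclusion puts luciferase in frame. Cells were plated 10-12 h before compound addition, then incubated 30-36 h at 37C. ONE-Glo luminescence was read; sodium butyrate at 4.5 mM final served as control.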
An asterisk follows results filed as active; [ ] = dose if it differs, or a comment. The call rests on the fitted dose curve; in most records, active means well fitted curve in the direction sought with a large enough effect; inconclusive means small, poorly fitted or top-dose-only effect, or another doubt; inactive means no such curve, though single readings can be large; an effect the other way counts as inactive or inconclusive. Potency means the concentration at half of the fitted maximal effect.

How did CN(C)c1cccc(C(=O)Nc2cccc(F)c2)c1 do in these assays?
NPC1 prom act: 2.24µM*; Rab9 prom act: 2.82µM*; ELG1 genotoxic: inconclusive; Luc counter: -5.2%; FLuc modulator: 19µM*; SMN2 splice enh: 14.1µM*

What do the screens show for `Cc1cccc(-c2nc(C#N)c(NCc3ccco3)o2)c1`?
NPC1 prom act: inconclusive; Rab9 prom act: inconclusive; ELG1 genotoxic: inconclusive; FLuc modulator: 10.7µM*

Results for COc1cccc(NC(=O)c2oc3ccccc3c2NC(=O)Cc2cccc(C)c2)c1 ?
FLuc modulator: -0.5%; SMN2 splice enh: 16.6%

Results for CCOC(=O)C(CC)/C(C)=N\NC(=O)c1ccccc1O (configuration not stated) ?
NPC1 prom act: -11.4%; Rab9 prom act: -23.1%; ELG1 genotoxic: inconclusive; Luc counter: -14.9%; FLuc modulator: inconclusive; SMN2 splice enh: -68.8%

How did Cc1ccc(-c2c3c(=O)n(C)c(=O)n(C)c3c3c(C(F)(F)F)nc4ccccc4n23)cc1 do in these assays?
FLuc modulator: inconclusive; SMN2 splice enh: -14.2%

How did Cc1cccc(CC(C)NC(=O)c2cc(COc3ccc(F)cc3F)on2)n1 (configuration not stated) do in these assays?
NPC1 prom act: 16.4%; Rab9 prom act: 22.7%; ELG1 genotoxic: 3.4%[9.26 µM]; FLuc modulator: inconclusive

How did CCc1ccc(C(=O)N/N=C/c2ccc(Cl)cc2Cl)nc1 do in these assays?
NPC1 prom act: 10.0%; Rab9 prom act: 22.5%; ELG1 genotoxic: 6.0%; Luc counter: -0.2%; FLuc modulator: 7.57µM*; SMN2 splice enh: 26.0%

How did O=C1C=C(c2ccccc2)OC(=O)C1C(=O)c1ccccc1 (configuration not stated) do in these assays?
NPC1 prom act: 2.4%; Rab9 prom act: 4.3%; ELG1 genotoxic: 2.2%; Luc counter: -2.4%; FLuc modulator: 23.9µM*; SMN2 splice enh: -8.1%

How did COc1ccc(C2C(=O)N(C3CCC(C)CC3)CC(=O)N2C2CCCCC2)cc1OC (configuration not stated) do in these assays?
FLuc modulator: 4.2%

What do the screens show for `Cc1ccsc1C(=O)OCc1csc(-c2ccccc2)n1`?
NPC1 prom act: inconclusive; Rab9 prom act: 3.98µM*; ELG1 genotoxic: 7.31µM*; Luc counter: inconclusive; FLuc modulator: 0.601µM*; SMN2 splice enh: 15.8µM*

What do the screens show for `Cc1cc(NCc2ccccn2)n2ncc(-c3ccccc3)c2n1`?
NPC1 prom act: 0.501µM*; Rab9 prom act: inconclusive; ELG1 genotoxic: inconclusive; FLuc modulator: 4.26µM*

What do the screens show for `N#Cc1ccc(-c2csc(-c3ccno3)n2)cc1`?
NPC1 prom act: 2.3%; Rab9 prom act: -5.2%; ELG1 genotoxic: 5.1%; FLuc modulator: -14.1%

Results for Cc1ccc(Nc2c3c(nc4ccccc24)CCC3)cc1F ?
FLuc modulator: -2.3%; SMN2 splice enh: -29.7%

How did CCc1nnc(NC(=O)CSc2nc(C)c3c(c2C#N)CCCC3)s1 do in these assays?
NPC1 prom act: inconclusive; Rab9 prom act: inconclusive; ELG1 genotoxic: 7.5%; FLuc modulator: 8.49µM*

Results for COc1ccc(CCNC(=O)c2n[nH]c3ccccc23)cc1 ?
NPC1 prom act: 17.4%; Rab9 prom act: 20.8%; ELG1 genotoxic: 0.4%; Luc counter: 0.5%; FLuc modulator: 21.3µM*; SMN2 splice enh: 23.7%

What do the screens show for `COc1cccc(NC(=O)CSc2cc(C)[nH]c(=O)n2)c1`?
FLuc modulator: 1.9%

What do the screens show for `COc1ccc(OC)c2sc(NC(=O)c3ccc(S(=O)(=O)N4CCCC4)cc3)nc12`?
FLuc modulator: -1.0%

Results for CCCN(C(=O)c1ccco1)c1nnc(-c2cccc(C)c2)s1 ?
NPC1 prom act: 17.3%; Rab9 prom act: inconclusive; ELG1 genotoxic: 8.1%; Luc counter: -1.2%; FLuc modulator: 16.9µM*

What do the screens show for `CCOc1ccc(-c2nc3c(c(CC)nn3-c3ccccc3)c3cc(OC)c(OC)cc23)cc1`?
FLuc modulator: 2.2%; SMN2 splice enh: 5.0%

How did COc1ccc(/C=C2\CCc3ccccc3C2=O)cc1O do in these assays?
NPC1 prom act: -1.5%; Rab9 prom act: 3.0%; ELG1 genotoxic: 3.66µM*; FLuc modulator: 0.338µM*

What do the screens show for `OC(COc1ccccc1)CSc1ncn[nH]1` (configuration not stated)?
NPC1 prom act: -2.7%; Rab9 prom act: 0.5%; ELG1 genotoxic: -1.5%; Luc counter: 4.0%; FLuc modulator: 0.0%; SMN2 splice enh: 21.8%

How did O=C(O)Cn1cc(/C=N/Nc2ccc([N+](=O)[O-])cn2)c2ccccc21 do in these assays?
NPC1 prom act: 2.1%; Rab9 prom act: -3.4%; ELG1 genotoxic: -0.1%; FLuc modulator: 13.5µM*

Results for COc1ccc(OC)c(C(=O)c2ccc(C(=O)Nc3ccc4ccccc4c3)cc2)c1 ?
NPC1 prom act: 10.4%; Rab9 prom act: 20.5%; ELG1 genotoxic: inconclusive; Luc counter: -0.8%; FLuc modulator: 1.5%; SMN2 splice enh: -52.4%

Results for CCCn1c(C)cc(C(=O)COC(=O)c2ccc(Cl)c(S(=O)(=O)N3CCCC3)c2)c1C ?
NPC1 prom act: -1.6%; Rab9 prom act: -2.3%; ELG1 genotoxic: 0.7%; Luc counter: -1.7%; FLuc modulator: 2.39µM*; SMN2 splice enh: -19.9%

Results for Fc1ccc(Nc2nc3ccccc3s2)cc1 ?
NPC1 prom act: inconclusive; Rab9 prom act: 2.51µM*; ELG1 genotoxic: inconclusive; Luc counter: -0.5%; FLuc modulator: 7.57µM*; SMN2 splice enh: 12.6µM*

How did COc1ccc([C@]23Cc4cc(OC)c(OC)cc4C(O2)c2c(cc(C)oc2=O)O3)cc1 do in these assays?
NPC1 prom act: -4.9%[1.84 µM]; Rab9 prom act: 1.6%[1.84 µM]; FLuc modulator: -16.6%[11.5 µM]

What do the screens show for `CC(=O)Oc1ccc2c(c1)C(=O)c1ccccc1CO2`?
NPC1 prom act: 1.1%; Rab9 prom act: 6.8%; ELG1 genotoxic: inconclusive; Luc counter: -4.3%; FLuc modulator: 4.78µM*; SMN2 splice enh: -32.3%

Results for Cn1c(C(=O)Nc2ccccc2)cc2sccc21 ?
NPC1 prom act: inconclusive; Rab9 prom act: inconclusive; ELG1 genotoxic: inconclusive; Luc counter: -7.6%; FLuc modulator: 13.5µM*; SMN2 splice enh: inconclusive

How did CC(C)(C)Nc1ncnc2sc(-c3ccccc3)cc12 do in these assays?
NPC1 prom act: -1.4%; Rab9 prom act: -0.7%; ELG1 genotoxic: -4.2%; FLuc modulator: inconclusive

Results for O=C(Cn1ccc2cc(S(=O)(=O)N3CCCCCC3)ccc21)NCc1cccc(Cl)c1 ?
FLuc modulator: 8.1%

How did CCN(c1ccc(NC(=O)COC(=O)c2cccs2)cc1)C(C)C do in these assays?
NPC1 prom act: -0.8%; Rab9 prom act: 13.0%; ELG1 genotoxic: 0.0%; Luc counter: -0.1%; FLuc modulator: 8.49µM*; SMN2 splice enh: inconclusive

What do the screens show for `OCC(CO)(CO)N=Cc1c(O)ccc2ccccc12`?
NPC1 prom act: -2.5%; Rab9 prom act: 10.9%; ELG1 genotoxic: -10.6%; Luc counter: 0.7%; FLuc modulator: 0.0%; SMN2 splice enh: -9.3%
